Experimental data as given in PubChem BioAssay (Tox21).
Records with an inconclusive call do not appear. Active and inactive are the calls of the source. Calls follow the shape of the dose curve; as a rule, active = well fitted curve in the direction sought with a large enough effect in the repeat runs; inconclusive = weak or mixed curves; inactive = no such curve, though single readings can be large; an effect the other way counts as inactive or inconclusive.

What was measured:
[1] = qHTS RealTime-Glo MT Cell Viability Assay in HepG2 cells - 24 hour (AID 1224867); also: nearly all actives have a fitted effect of over 50% in size
Summary of the method: (§1)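 HepG2 cells (600/well) were dispensed with RealTime-Glo reagents, incubated 5 h at 37 °C, then treated with compounds in DMSO for up to 40 h. Nonlytic NanoLuc luminescence reflecting viable cells was read at each stated time point.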

[2] = qHTS RealTime-Glo MT Cell Viability Assay in HEK293 cells - 32 hour (AID 1224868); also: top concentration of the series differs between compounds; nearly all actives have a fitted effect of over 50% in size
Summary of the method: (§2)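 HEK293 cells seeded with NanoLuc/prosubstrate reagent, rested 5 h at 37 C, then dosed and kept at 37 C up to 40 h. Nonlytic real-time luminescence from viable cells read at 0, 8, 16, 24, 32 and 40 h.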

[3] = A CellTox Green Cytotoxicity Assay to monitor cytotoxicity in HEK293 cells - 0 hour (AID 1224869); also: nearly all actives have a fitted effect of over 50% in size
Summary of the method: (§3)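 Fluorescence intensity, read at 0, 8, 16, 24, 32 and 40 h of compound treatment, reflected dye binding to DNA of dead HEK293 cells; compounds (23 nL, DMSO) were added 5 h after plating cells with reagent.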

[4] = qHTS RealTime-Glo MT Cell Viability Assay in HepG2 cells - 40 hour (AID 1224870); also: nearly all actives have a fitted effect of over 50% in size
Summary of the method: (§4)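 HepG2 cells (600/well) mixed with RealTime-Glo MT reagent, settled 5 h at 37 C/5% CO2 before compound addition. Nonlytic NanoLuc luminescence from viable-cell prosubstrate reduction read repeatedly during 40 h treatment at 37 C.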

[5] = qHTS RealTime-Glo MT Cell Viability Assay in HEK293 cells - 16 hour (AID 1224872)
Summary of the method: as §2

[6] = qHTS RealTime-Glo MT Cell Viability Assay in HepG2 cells - 8 hour (AID 1224873); also: nearly all actives have a fitted effect of over 55% in size
Summary of the method: as §4

[7] = qHTS RealTime-Glo MT Cell Viability Assay in HEK293 cells - 40 hour (AID 1224874); settings: RealTime-Glo luminescence; max response: active compounds read low; also: nearly all actives have a fitted effect of over 50% in size
Summary of the method: (§5)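 Viable HEK293 cells reduce a cell-permeant prosubstrate; the product diffuses out and is consumed by NanoLuc in the medium to give light. Compounds went in after a 5 h incubation and plates were read over the treatment course.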

[8] = A CellTox Green Cytotoxicity Assay to monitor cytotoxicity in HEK293 cells - 24 hour (AID 1224875); also: series mostly up to about 77 µM; nearly all actives have a fitted effect of over 45% in size
Summary of the method: as §3

[9] = A CellTox Green Cytotoxicity Assay to monitor cytotoxicity in HepG2 cells - 16 hour (AID 1224876); also: nearly all actives have a fitted effect of over 45% in size
Summary of the method: (§6)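 Using 1536-well format, dye-containing HepG2 suspension was seeded, allowed 5 h at 37 C/5% CO2, dosed by pintool with compounds, positive and negative controls, and imaged for fluorescence across 40 h.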

[10] = qHTS RealTime-Glo MT Cell Viability Assay in HepG2 cells - 32 hour (AID 1224877); also: nearly all actives have a fitted effect of over 55% in size
Summary of the method: as §1

[11] = A CellTox Green Cytotoxicity Assay to monitor cytotoxicity in HepG2 cells - 24 hour (AID 1224878); also: nearly all actives have a fitted effect of over 45% in size
Summary of the method: as §6

[12] = A CellTox Green Cytotoxicity Assay to monitor cytotoxicity in HepG2 cells - 40 hour (AID 1224879); also: nearly all actives have a fitted effect of over 40% in size
Summary of the method: as §6

[13] = qHTS RealTime-Glo MT Cell Viability Assay in HEK293 cells - 0 hour (AID 1224880); also: top concentration of the series differs between compounds; nearly all actives have a fitted effect of over 45% in size
Summary of the method: as §5

[14] = A CellTox Green Cytotoxicity Assay to monitor cytotoxicity in HEK293 cells - 32 hour (AID 1224881); also: nearly all actives have a fitted effect of over 40% in size
Summary of the method: as §3

[15] = A CellTox Green Cytotoxicity Assay to monitor cytotoxicity in HepG2 cells - 0 hour (AID 1224882); also: nearly all actives have a fitted effect of over 35% in size
Summary of the method: as §6

[16] = A CellTox Green Cytotoxicity Assay to monitor cytotoxicity in HepG2 cells - 32 hour (AID 1224883); also: nearly all actives have a fitted effect of over 50% in size
Summary of the method: as §6

[17] = A CellTox Green Cytotoxicity Assay to monitor cytotoxicity in HEK293 cells - 8 hour (AID 1224884); also: nearly all actives have a fitted effect of over 35% in size
Summary of the method: as §3

[18] = qHTS RealTime-Glo MT Cell Viability Assay in HepG2 cells - 16 hour (AID 1224885); also: nearly all actives have a fitted effect of over 50% in size
Summary of the method: as §1

[19] = A CellTox Green Cytotoxicity Assay to monitor cytotoxicity in HEK293 cells - 40 hour (AID 1224871); also: nearly all actives have a fitted effect of over 45% in size
Summary of the method: as §3
% is scaled to controls: 0 for no effect and ±100 for the full control effect.

CCO[Si](CC)(OCC)OCC
inactive: outcome [1] | Potency [2] | Potency [3] | outcome [4] | Potency [5] | outcome [6] | max response [7] -9.96% | Potency [8] | Potency [9] | outcome [10] | Potency [11] | Potency [12] | Potency [13] | Potency [14] | Potency [15] | Potency [16] | Potency [17] | outcome [18]

O=C[O][Al]([O]C=O)[O]C=O
inactive: outcome [1] | Potency [2] | Potency [3] | outcome [4] | Potency [5] | outcome [6] | max response [7] 5.61% | Potency [8] | Potency [9] | outcome [10] | Potency [11] | Potency [12] | Potency [14] | Potency [16] | outcome [18]

CC(C)NCC(O)c1ccc2ccccc2c1 (stereo not given)
inactive: outcome [1] | Potency [2] | Potency [3] | Potency [19] | Potency [5] | outcome [6] | max response [7] -5.31% | Potency [8] | Potency [9] | outcome [10] | Potency [11] | Potency [12] | Potency [13] | Potency [14] | Potency [15] | Potency [16] | Potency [17] | outcome [18]

COc1cc(/C=C/C(N)=O)cc(OC)c1OC
inactive: outcome [1] | Potency [2] | Potency [3] | Potency [5] | outcome [6] | max response [7] -21.8% | Potency [8] | Potency [9] | outcome [10] | Potency [11] | Potency [12] | Potency [13] | Potency [14] | Potency [15] | Potency [16] | Potency [17] | outcome [18]

C=CCCCCCCCCC(=O)OCCCC
inactive: outcome [1] | Potency [2] | outcome [4] | Potency [19] | Potency [5] | max response [7] 7.61% | Potency [8] | Potency [9] | outcome [10] | Potency [13] | Potency [14] | Potency [15] | Potency [17] | outcome [18]

Cc1ccc(C(=O)O)cc1[N+](=O)[O-]
inactive: outcome [1] | Potency [2] | outcome [4] | Potency [5] | max response [7] 6.44% | Potency [8] | outcome [10] | Potency [11] | Potency [12] | Potency [13] | Potency [14] | Potency [16] | Potency [17] | outcome [18]

O=C(O)CONC(=O)c1ccccc1
inactive: outcome [1] | Potency [2] | Potency [19] | Potency [5] | outcome [6] | max response [7] 1.73% | Potency [8] | Potency [9] | outcome [10] | Potency [11] | Potency [12] | Potency [13] | Potency [14] | Potency [16] | Potency [17] | outcome [18]

CCN(CC)CCN
inactive: outcome [1] | Potency [2] | outcome [4] | Potency [19] | Potency [5] | outcome [6] | max response [7] 2.52% | Potency [8] | Potency [9] | outcome [10] | Potency [11] | Potency [12] | Potency [13] | Potency [14] | Potency [15] | Potency [16] | Potency [17] | outcome [18]

CC(C)CO
inactive: outcome [1] | Potency [2] | Potency [3] | Potency [5] | outcome [6] | max response [7] -4.29% | outcome [10] | Potency [11] | Potency [12] | Potency [13] | Potency [15] | Potency [16] | Potency [17] | outcome [18]

N[C@@H](CSCCCO)C(=O)O
inactive: activity change, negative = cytotoxicity [1] 1.24% [at 15.8 µM] | activity change, negative = cytotoxic [2] 3.39% [at 15.8 µM] | activity change, negative = cytotoxic [4] 1.41% [at 15.8 µM] | activity change, negative = cytotoxicity [5] 2.66% [at 15.8 µM] | max response [7] 2.4% | activity change, negative = cytotoxic [10] 2.25% [at 15.8 µM] | cytotoxicity [11] -17.7% [at 15.8 µM] | cytotoxicity increase [12] -14.5% [at 15.8 µM] | activity change, negative = cytotoxicity [13] -0.729% [at 15.8 µM] | cytotoxicity increase [14] -0.789% [at 15.8 µM] | cytotoxicity increase [16] -15.9% [at 15.8 µM] | cytotoxicity increase [17] -2.04% [at 15.8 µM] | activity change, negative = cytotoxic [18] 0.578% [at 15.8 µM]

CC(=O)OC1CCCCC1C(C)(C)C (stereo not given)
inactive: outcome [1] | Potency [2] | outcome [4] | Potency [19] | Potency [5] | outcome [6] | max response [7] 3.56% | Potency [8] | Potency [9] | outcome [10] | Potency [11] | Potency [12] | Potency [13] | Potency [14] | Potency [15] | Potency [16] | Potency [17] | outcome [18]

CN1CCOC(c2ccccc2)c2ccccc2C1 (stereo not given)
inactive: outcome [1] | Potency [2] | Potency [3] | Potency [5] | outcome [6] | max response [7] 0.485% | Potency [8] | Potency [9] | outcome [10] | Potency [11] | Potency [12] | Potency [13] | Potency [14] | Potency [16] | Potency [17] | outcome [18]

CCCc1ccc(O)cc1
inactive: outcome [1] | Potency [2] | Potency [5] | outcome [6] | max response [7] 6.55% | Potency [8] | Potency [9] | outcome [10] | Potency [13] | Potency [14] | Potency [17] | outcome [18]

C[Si]1(C)O[Si](C)(C)O[Si](C)(C)O[Si](C)(C)O[Si](C)(C)O1
inactive: outcome [1] | Potency [2] | outcome [4] | Potency [19] | Potency [5] | outcome [6] | max response [7] 5.69% | Potency [8] | Potency [9] | outcome [10] | Potency [11] | Potency [12] | Potency [13] | Potency [14] | Potency [15] | Potency [16] | Potency [17] | outcome [18]

C=CCSSCCC
inactive: outcome [1] | Potency [3] | outcome [4] | Potency [19] | outcome [6] | Potency [8] | outcome [10] | Potency [11] | Potency [12] | Potency [13] | Potency [14] | Potency [16] | Potency [17] | outcome [18]
